Assay results: publication PMC4336329 (PLoS ONE, 2015)
The campaign covered roughly 310,000 compounds. About 14,000 (4.5%) showed an effect of 50% or more. Effects have a minus sign here. This is one part of a sample in which strong results are shown more often than they occur.

molecular target: human ether-à-go-go-related gene (hERG) potassium channel (human, UniProt Q12809); test: primary screen, population patch clamp on CHO cells stably expressing hERG; higher = less effect of the substance
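Further: peak tail current of the secondary pulse compared with the same well before compound.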

Sequence of human ether-à-go-go-related gene (hERG) potassium channel (Q12809 whole entry, looked up): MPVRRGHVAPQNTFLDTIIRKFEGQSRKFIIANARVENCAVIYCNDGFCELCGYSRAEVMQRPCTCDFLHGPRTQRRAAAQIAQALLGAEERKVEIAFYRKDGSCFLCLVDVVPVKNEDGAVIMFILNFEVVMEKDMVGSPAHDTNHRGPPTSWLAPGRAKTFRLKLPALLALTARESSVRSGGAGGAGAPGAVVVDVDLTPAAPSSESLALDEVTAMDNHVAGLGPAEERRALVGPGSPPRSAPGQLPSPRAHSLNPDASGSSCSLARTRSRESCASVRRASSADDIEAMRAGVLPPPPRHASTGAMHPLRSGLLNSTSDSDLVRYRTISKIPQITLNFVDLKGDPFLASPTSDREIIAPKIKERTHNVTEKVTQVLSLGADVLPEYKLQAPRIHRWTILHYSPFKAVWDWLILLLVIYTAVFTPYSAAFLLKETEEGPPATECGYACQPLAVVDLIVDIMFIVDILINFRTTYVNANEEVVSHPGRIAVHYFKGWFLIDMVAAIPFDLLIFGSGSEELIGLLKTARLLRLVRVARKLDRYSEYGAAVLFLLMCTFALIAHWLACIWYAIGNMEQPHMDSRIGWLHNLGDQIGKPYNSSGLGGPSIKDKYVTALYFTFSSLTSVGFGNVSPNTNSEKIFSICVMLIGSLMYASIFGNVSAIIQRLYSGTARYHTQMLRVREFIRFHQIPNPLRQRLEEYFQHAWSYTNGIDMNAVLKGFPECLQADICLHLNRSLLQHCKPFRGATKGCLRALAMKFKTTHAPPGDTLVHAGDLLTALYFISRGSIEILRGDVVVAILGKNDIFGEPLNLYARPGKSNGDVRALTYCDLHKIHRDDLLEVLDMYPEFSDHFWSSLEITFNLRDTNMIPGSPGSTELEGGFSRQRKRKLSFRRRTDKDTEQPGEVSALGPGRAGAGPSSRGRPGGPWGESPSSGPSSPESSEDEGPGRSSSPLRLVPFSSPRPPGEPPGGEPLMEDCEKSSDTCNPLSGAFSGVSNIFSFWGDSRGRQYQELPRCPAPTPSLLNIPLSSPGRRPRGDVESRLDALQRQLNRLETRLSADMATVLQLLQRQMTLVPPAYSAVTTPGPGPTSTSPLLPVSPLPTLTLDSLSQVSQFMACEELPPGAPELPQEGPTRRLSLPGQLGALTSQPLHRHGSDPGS

Row | Compound | hERG current change (%, negative = inhibition) at 10uM [%]
1 | COc1ccc(OC)c(S(=O)(=O)N2CCC(C(=O)N3CCCC3)CC2)c1 | 7.71
2 | CN(C)S(=O)(=O)c1ccc(C(=O)OCc2ccc([N+](=O)[O-])cc2)cc1 | 17.6
3 | COc1ccc(OCC(O)CN2CCN(c3ccc(OC)cc3)CC2)cc1.Cl (stereo not drawn) | -37.7
4 | O=C(O)c1cc(N2C(=O)C3CC=CCC3C2=O)ccc1NCc1cccnc1 (stereo not drawn) | 15
5 | CCOC(=O)N1CCN(c2nc(-c3ccccc3)c3ccccc3n2)CC1 | 5.1
6 | Cc1csc2c(N3CCN(C(=O)Nc4ccccc4)CC3)ncnc12 | -25.4
7 | Cc1nn(C(C)C(=O)Nc2sc3c(c2C#N)CCCC3)c(C)c1[N+](=O)[O-] (stereo not drawn) | 12.1
8 | Cc1ccc(S(=O)(=O)NCCS(=O)(=O)N2CCN(c3ccccc3)CC2)cc1 | -1.5
9 | CCOc1ccccc1NC(=O)COC(=O)CC(NC(N)=O)c1ccc(Cl)cc1 (stereo not drawn) | -68.4
10 | O=C(CN(Cc1ccco1)C(=O)CNS(=O)(=O)c1ccc(Cl)cc1)NCc1ccco1 | -55.4
11 | O=C(CCc1nc(-c2ccc(Cl)cc2)no1)NCc1ccccc1CN1CCOCC1 | -65.5
12 | CCOc1ccc(N(CC(=O)NCc2cccnc2)S(=O)(=O)c2ccc(F)cc2)cc1 | -13.6
13 | O=C(/C=C/c1ccc(O)cc1)c1ccc(O)cc1O | 9.4
14 | COc1ccc(Cc2noc(CN3CCN(Cc4cccc(Cl)c4)CC3)n2)cc1OC | -11.5
15 | COc1ccc(C(NC(=O)C2C3C=CC(C3)C2C(=O)O)c2ccccc2)cc1 (stereo not drawn) | -4.58
16 | COc1cc(C(=O)NC2CCN(Cc3nnnn3Cc3cccs3)CC2)cc(OC)c1OC | -5.59
17 | O=C(NCC(c1ccco1)N1CCN(c2ccccc2)CC1)c1ccc2c(c1)OCO2 (stereo not drawn) | -5.86
18 | CC1CCN(c2nc3c(c(=O)n(C)c(=O)n3C)n2Cc2ccccc2)CC1 | -50
19 | COCCN1CCN(C(=O)c2cc(COc3ccc(F)cc3Cl)on2)CC1 | -3.91
20 | CCN1CCN(CC(O)COc2ccc3c(C)cc(=O)oc3c2)CC1.Cl (stereo not drawn) | -0.83
21 | Cc1ccc(S(=O)(=O)N(C)CCCC(=O)Nc2ccc(F)cc2)cc1 | -30.1
22 | Cc1cccc(C(=O)Oc2ccccc2C(=O)N2CCOCC2)c1 | -8.06

Row | Compound | hERG current change (%, negative = inhibition) at 10uM [%]
23 | Cc1ccc(CS(=O)Cc2ccc(C(=O)N3CCOCC3)o2)cc1 (stereo not drawn) | -33.3
24 | COCCn1c(N)c(C(=O)NCC2CCCO2)c2nc3ccccc3nc21 (stereo not drawn) | -7.66
25 | Cc1ccc(NC(=O)CCN2CC(C)OC(C)C2)cc1C.Cl (stereo not drawn) | 19.1
26 | O=C(c1ccco1)N1CCN(C(=O)c2ccc(COc3ccc(Cl)cc3Cl)o2)CC1 | -70.4
27 | Cc1ccc(C(=O)OCC(=O)Nc2cccc(S(=O)(=O)N3CCCCC3)c2)o1 | 6.02
28 | O=C(CN1CCN(C(=O)c2ccco2)CC1)NCc1ccc(Cl)cc1 | -64.4
29 | CCN1CCN(C(=O)c2ccc(Cl)c(S(=O)(=O)N3CCCCCC3)c2)CC1.Cl | -60.9
30 | O=C(NC(NC(=O)c1c(F)cccc1F)c1ccc([N+](=O)[O-])cc1)c1c(F)cccc1F | -43.8
31 | Cc1cc(SCC(=O)OCC(=O)N(C)c2ccccc2)nc2ccccc12 | -22.8
32 | OCCC1CN(Cc2ccc3nonc3c2)CCN1Cc1ccsc1 (stereo not drawn) | -66.1
33 | O=C(CCS(=O)(=O)Cc1ccccc1)N1CCN(c2ccccc2)CC1 | -7.79
34 | Cc1sc2cc3c(c(C(=O)c4ccccc4)[n+]2c1C)-c1cccc2cccc-3c12.[Br-] | -77.1
35 | CCOc1ccc(/C(O)=C2/C(=O)C(=O)N(c3cc(C)on3)C2c2ccc(C(=O)OC)cc2)cc1 (stereo not drawn) | 11.3
36 | O=C(CN(C(=O)c1csnn1)c1ccccc1)NCCc1ccccc1 | -15
37 | COc1ccc(Nc2nc(-c3cccc([N+](=O)[O-])c3)nc3ccccc23)cc1 | -5.91
38 | C/C(=C\C(=O)N1CCc2ccccc21)C(=O)O | 18.5
39 | O=C(CNC(=S)N(CCCN1CCOCC1)Cc1cccs1)N1CCOCC1 | -9.74
40 | N#CCCN(CCN1CCCC1)S(=O)(=O)c1ccc(-c2ccc([N+](=O)[O-])cc2)cc1 | -79.1
41 | COc1ccc(S(=O)(=O)Cc2ccc(C(=O)NCCc3cc(OC)ccc3OC)o2)cc1 | -39.6
42 | O=C(CN1C(=O)NC2(CCCCC2)C1=O)N1CCN(S(=O)(=O)c2ccc(Cl)s2)CC1 | 4.79
43 | CN(Cc1ccccc1)C(=O)Nc1ccccc1 | 7.49
44 | O=C(c1ccc2c(=O)n3c(nc2c1)CCCCC3)N1CCN(Cc2ccccc2)CC1 | -2.69

Row | Compound | hERG current change (%, negative = inhibition) at 10uM [%]
45 | CN(c1ccc(C(=O)NCc2ccncc2)cc1)S(=O)(=O)c1ccc(Cl)cc1 | -52.1
46 | CCCCc1ccc(N=N/C(C(=O)Nc2ccccc2OC)=C(/C)O)cc1 | -8.51
47 | O=C(Nc1ccn(Cc2c(F)c(F)cc(F)c2F)n1)c1ccc(COc2cc(Cl)ccc2Cl)o1 | 6.83
48 | COc1cc(OC)c(CN2CCCN(C)CC2)cc1Br | 18.1
49 | O=C(CN1CCOCC1)Nc1cc(C(F)(F)F)ccc1Cl | -0.356
50 | COc1ccc(CCC(=O)N2CCN(S(=O)(=O)c3ccc(OC)cc3)CC2)cc1 | -8.45
51 | CSc1ncccc1C(=O)NCCc1ccccc1 | 7.94
52 | CCNCC(O)c1cccc(O)c1 (stereo not drawn) | 20.8
53 | Clc1ccc(CNc2nc(N3CCOCC3)nc(N3CCOCC3)n2)cc1 | -20
54 | O=C(NCc1ccc(Cl)cc1)c1ccc2c(=O)n(CC3CCCO3)c(=S)[nH]c2c1 (stereo not drawn) | 7.01
55 | CCOc1ccc(NC(=S)NCCCN2CCN(C3CCCCC3)CC2)cc1 | -47.2
56 | COc1ccc(/C=C/C(=O)Nc2ccccc2C(F)(F)F)cc1OC | -4.62
57 | COc1cccc(/C=N/NC(=O)COc2cccc3cccnc23)c1O | 0.232
58 | COc1cc(C(=O)NCC(=O)N2CC=C(c3ccccc3)CC2)cc(OC)c1OC | -51.2
59 | CC(=O)N1CCN(c2ccc(NC(=O)c3ccc(C)cc3)cc2)CC1 | 5.89
60 | Nc1nc2ccccc2n1/N=C/c1ccc([N+](=O)[O-])s1 | -1.38
61 | CCc1ccccc1NC(=O)CC(NCc1ccccc1)C(=O)O (stereo not drawn) | 22.5
62 | Cc1c(OCC(F)(F)F)ccnc1CSc1nc2ccccc2[nH]1 | 20.6
63 | O=C(NCc1ccco1)c1noc2c1CCCC2 | -3.59
64 | O=C(CSc1ncnc2c1oc1ccccc12)Nc1cccc(C(F)(F)F)c1 | 11
65 | COC(=O)C1=NN(C(=O)c2cccc(Cl)c2)C(O)(C(C)(C)C)C1 (stereo not drawn) | 8.11
66 | Cc1cccc(N2CCN(C(=O)CC(NC(=O)c3ccccc3)c3ccccc3)CC2C)c1 (stereo not drawn) | -47.1

Row | Compound | hERG current change (%, negative = inhibition) at 10uM [%]
67 | Cc1cc(C)cc(NC(=O)COc2coc(CN3CCc4ccccc43)cc2=O)c1 | 2.85
68 | O=C(O)C(=O)O.c1ccc(COc2ccc(OCCCCN3CCCCC3)cc2)cc1 | -70.5
69 | Nc1cc(-c2cccc(Br)c2)nn1Cc1ccccc1 | -17.2
70 | Cc1ccc2c(c1)c1c(n2CC(O)CN2CCOCC2)CCCC1.Cl (stereo not drawn) | 9.32
71 | CCCCCCCCN1C(=O)N(C)C(N(O)C(=O)NC)C1(C)C (stereo not drawn) | 8.37
72 | COCCN(Cc1cccs1)S(=O)(=O)c1ccc(-c2ccc(=O)[nH]n2)s1 | -46.8
73 | CCn1cc(CN2CCC(n3nccc3NC(=O)C3CCCC3)CC2)c(C)n1 | -12.4
74 | NS(=O)(=O)c1cccnc1Nc1c(Cl)cccc1Cl | 10.6
75 | Cc1ccc(-c2nn(-c3cccc(F)c3)cc2CNCCc2ccncc2)o1 | -53.6
76 | CCc1cc2c(=O)c(-c3nc4ccccc4n3C)c(C)oc2c(CN2CCN(C)CC2)c1O | 14.3
77 | CCSc1ccc2nnc(-c3cccs3)n2n1 | -34
78 | Cc1c(C(=O)NCCN2CCCC(O)C2)oc2c(F)cccc12 (stereo not drawn) | -1.78
79 | O=C1CC2(CCCCC2)Oc2ccc(Cl)cc21 | 1.26
80 | O=C1[C@@H]2C(Cc3ccc(O)cc3)NC3(C(=O)Nc4ccc(F)cc43)[C@@H]2C(=O)N1c1ccc(F)cc1 (stereo partly drawn) | 10.1
81 | O=C(c1ccco1)N1CCN(C(=O)c2ccc(COc3ccc(F)cc3)o2)CC1 | -62.6
82 | CC1CCCCN1CC(=O)NC(=O)NCc1ccccc1 (stereo not drawn) | 16.8
83 | c1csc(CNc2nc3ccccc3n2CCN2CCOCC2)c1 | -28
84 | COc1ccc(CNC(=O)C2(CC3CC(c4ccccc4)=NO3)CCN(C(=O)C3CCCC3)CC2)cc1 (stereo not drawn) | -71.6
85 | NC(=O)c1ccsc1NC(=O)c1cccs1 | -13.6
86 | O=C(Nc1ccccc1C(F)(F)F)N1CCCCCC1 | 8.71
87 | COc1ccc(P(=O)(COc2ccc([N+](=O)[O-])cc2)c2ccc(OC)cc2)cc1 | -71
